# Assay results taken from the supplement of paper PMC3724861.
# Many of the other results were omitted from the sample, so hits are more common in it than they were. The true hit rate is not given.
# System: T1, Caupolican (Caup) homeodomain DNA-binding domain
# T1 sequence: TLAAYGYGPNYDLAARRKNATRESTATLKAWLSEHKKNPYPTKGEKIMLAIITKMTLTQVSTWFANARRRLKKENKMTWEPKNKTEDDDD
# Test: PBM E-score (8-mer, recovered from the published 9-mer minima) (E-score (dimensionless, -0.5 to 0.5)); Drosophila protein; higher = stronger relative binding preference, active = 0.31 or more
# How it was run: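 An enrichment score, with higher meaning stronger, expresses relative binding preference for each short DNA word. The protein used was Caup's homeodomain DNA-binding domain (residues 214-303), produced by in vitro transcription and translation and tested at 100 nM on custom-designed protein binding microarrays. The 8-mer values were recovered from published 9-mer scores, each equal to the lower of its two constituent 8-mer scores.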
row,Sequence,PBM E-score
1,GACCTACC,-0.0746 (inactive)
2,ACCATGGT,0.127 (inactive)
3,AGACTGTG,0.0481 (inactive)
4,CACACAAC,0.14 (inactive)
5,AACAACAC,0.392 (active)
6,AGCCCACT,-0.166 (inactive)
7,ATTATGTG,0.197 (inactive)
8,ACAACACC,0.301 (inactive)
9,ACGTTATC,0.0197 (inactive)
10,AATAACAC,0.284 (inactive)
11,CTGAGCGC,-0.211 (inactive)
12,AGACAACT,0.191 (inactive)
13,TATCTAGA,0.0449 (inactive)
14,AACTTGTC,0.27 (inactive)
15,ACACGACT,0.251 (inactive)
16,GCACACCC,-0.143 (inactive)
17,GCTACACA,0.185 (inactive)
18,ATGCAGCC,0.00431 (inactive)
19,AAACGTGA,0.0748 (inactive)
20,CGACTATC,-0.0393 (inactive)
21,GATGGGGC,-0.192 (inactive)
22,CAACAAGG,0.338 (active)
23,TGATGACA,0.279 (inactive)
24,CATCACGA,0.107 (inactive)

row,Sequence,PBM E-score
1,CCTCCACA,-0.164 (inactive)
2,AGACCCGA,-0.108 (inactive)
3,ACCATGAA,0.0242 (inactive)
4,AGCCCGAG,-0.187 (inactive)
5,ATACAGGA,0.13 (inactive)
6,ATGCCTCA,-0.045 (inactive)
7,AAATACAT,0.338 (active)
8,AGCGACAG,0.105 (inactive)
9,CTACATTA,0.199 (inactive)
10,AAGTTACA,0.261 (inactive)
11,CAGCACGG,-0.0332 (inactive)
12,AACTACAG,0.177 (inactive)
13,CACTGGAG,-0.159 (inactive)
14,GAACACAC,0.217 (inactive)
15,AGTGAAAC,0.108 (inactive)
16,ACAGTTTG,0.0438 (inactive)
17,AACAAGAG,0.243 (inactive)
18,GTAACATA,0.345 (active)
19,AACTTACA,≥ 0.344 (active)
20,GTTGTCCA,≥ 0.336 (active)
21,ATGTTTTA,0.369 (active)
22,AAAATTAA,0.0601 (inactive)
23,GCCACCAC,-0.199 (inactive)
24,GTCAACGA,0.118 (inactive)

row,Sequence,PBM E-score
1,CCAAGTAG,-0.0584 (inactive)
2,AACATAGT,0.287 (inactive)
3,CTGTACTC,0.082 (inactive)
4,ATGTGTTA,≥ 0.323 (active)
5,GTGGTACA,0.277 (inactive)
6,CTTACAAA,0.181 (inactive)
7,CATTTCAG,0.00691 (inactive)
8,CCATGTAC,0.411 (active)
9,AGCATGAG,0.104 (inactive)
10,ACAGCAAT,0.163 (inactive)
11,ATCTTGTG,0.18 (inactive)
12,ACATATAA,0.35 (active)
13,AACACATA,0.323 (active)
14,CTATACAC,0.0914 (inactive)
15,TTCTAGAA,-0.0405 (inactive)
16,GCTTACAA,0.22 (inactive)
17,AGCACACA,0.0184 (inactive)
18,CTATGTTC,0.31 (inactive)
19,AACAACCT,0.243 (inactive)
20,ATACAACG,0.283 (inactive)
21,ATTACGTA,0.173 (inactive)
22,ATTTGTTA,0.219 (inactive)
23,ATTCTCCG,-0.0182 (inactive)
24,CTATGTAC,0.381 (active)

row,Sequence,PBM E-score
1,AAGAGAAG,-0.0176 (inactive)
2,AACATGAG,0.351 (active)
3,AACATATG,≥ 0.356 (active)
4,GAACTACA,0.314 (active)
5,GTTAAGGA,0.00704 (inactive)
6,ACACGGTG,0.307 (inactive)
7,ATCATCCG,0.0593 (inactive)
8,CAATGTAA,0.312 (active)
9,ACATGAGT,0.305 (inactive)
10,AATGAACC,-0.0632 (inactive)
11,GCGCCACA,-0.129 (inactive)
12,CTGTACAA,0.335 (active)
13,ATCAGTCC,-0.143 (inactive)
14,GCTAAGAC,-0.0692 (inactive)
15,ACATCAAA,0.26 (inactive)
16,AGTCGTCC,-0.0214 (inactive)
17,AGCCATTC,-0.0817 (inactive)
18,GCCTCACC,-0.232 (inactive)
19,GCCATGCC,-0.149 (inactive)
20,CCGTACAA,0.152 (inactive)
21,ACCCATCC,-0.0713 (inactive)
22,TCTAACAA,0.177 (inactive)
23,CACACGGG,-0.0095 (inactive)
24,GATGTGTA,0.252 (inactive)

row,Sequence,PBM E-score
1,GGCTTGGA,-0.0906 (inactive)
2,AACATCAA,≥ 0.316 (active)
3,ACTGCCTG,-0.0684 (inactive)
4,ACATAAAT,0.318 (active)
5,GCCATAAC,0.0397 (inactive)
6,TATGAACA,0.286 (inactive)
7,AAGTTCGC,-0.11 (inactive)
8,AGTTGTTA,0.266 (inactive)
9,TGAGGGCA,-0.108 (inactive)
10,AGGTACTC,0.085 (inactive)
11,AGTTGTCG,0.235 (inactive)
12,AACAAGCA,0.308 (inactive)
13,CTTTGTAC,0.229 (inactive)
14,AGCAGTCG,-0.15 (inactive)
15,CTTAAACA,0.159 (inactive)
16,ACCCATCG,-0.0141 (inactive)
17,CAAGCTGG,-0.105 (inactive)
18,GGGTACTA,0.152 (inactive)
19,GTCTACAA,0.185 (inactive)
20,TATGTAAA,0.327 (active)
21,GTTTTTGA,0.084 (inactive)
22,GATGACAA,0.308 (inactive)
23,AGGCGTCG,-0.157 (inactive)
24,TACAAGGA,0.352 (active)

row,Sequence,PBM E-score
1,CTGATTAA,0.162 (inactive)
2,CATGAACA,0.32 (active)
3,AAGTCGTG,0.0196 (inactive)
4,GCAACGCC,-0.0458 (inactive)
5,ATGGTATC,0.109 (inactive)
6,CCTATGTA,0.318 (active)
7,TAACTACA,0.348 (active)
8,CACAAGGA,0.109 (inactive)
9,AAAAGCAT,0.1 (inactive)
10,ACCATGAT,0.158 (inactive)
11,AAGTCACA,0.0474 (inactive)
12,ATAACAAA,0.205 (inactive)
13,CGACCTCC,-0.138 (inactive)
14,AGATACAA,0.296 (inactive)
15,CACACGAC,0.0592 (inactive)
16,ACATGTGG,0.308 (inactive)
17,ATGTAAAG,0.317 (active)
18,CATGAAGA,0.0832 (inactive)
19,CCTTGTAG,0.322 (active)
20,ACAAGTAG,0.351 (active)
21,ACAAGGAT,0.315 (active)
22,ACATGTCA,0.461 (active)
23,ATGTCGTG,0.316 (active)
24,ACTATCGG,-0.056 (inactive)

row,Sequence,PBM E-score
1,CATGCTGG,0.0451 (inactive)
2,AGACAACA,0.349 (active)
3,CAAGGGCC,-0.135 (inactive)
4,GTAAGAGA,0.016 (inactive)
5,AGAGTGCG,-0.148 (inactive)
6,ATATGTCC,0.261 (inactive)
7,ACATCACG,0.217 (inactive)
8,CATGTATA,0.418 (active)
9,CACATGAG,0.0472 (inactive)
10,TGACATCA,≥ 0.333 (active)
11,CGTGTCAA,0.282 (inactive)
12,TTATCAAA,0.109 (inactive)
13,CACCAGGC,-0.132 (inactive)
14,AATTACAG,0.244 (inactive)
15,AAATATGA,0.164 (inactive)
16,GTGGCGAA,-0.0979 (inactive)
17,ATAACAGA,0.171 (inactive)
18,ACATGTCC,0.438 (active)
19,CGTTGTAG,0.154 (inactive)
20,ACCATATG,0.145 (inactive)
21,GTCGTATA,0.165 (inactive)
22,CACACGAA,0.0926 (inactive)
23,CTGATGTC,0.212 (inactive)
24,ACAACACA,≥ 0.395 (active)

row,Sequence,PBM E-score
1,TATAGAAA,0.118 (inactive)
2,ACCCCTCA,-0.091 (inactive)
3,TTACAAAA,0.203 (inactive)
4,CATACACG,0.325 (active)
5,CTTGTACC,0.389 (active)
6,CATGACGC,0.032 (inactive)
7,TTGATCAA,0.115 (inactive)
8,AATTAACA,0.326 (active)
9,ACATGACC,0.303 (inactive)
10,GCGTGTAA,0.327 (active)
11,CACATAAA,0.121 (inactive)
12,GACAAACC,0.0748 (inactive)
13,CACTCCCC,-0.125 (inactive)
14,AATATACT,0.155 (inactive)
15,AATTAAAA,0.0931 (inactive)
16,CGCTTGTA,0.313 (active)
17,CGCTGAAG,-0.19 (inactive)
18,CTATTACC,0.0284 (inactive)
19,AATGTAGG,0.116 (inactive)
20,CTTTGTCA,0.0793 (inactive)
21,AATACTCG,0.138 (inactive)
22,AACACGGC,0.166 (inactive)
23,CTGACATA,0.22 (inactive)
24,CTATGTTA,0.294 (inactive)

row,Sequence,PBM E-score
1,AGTTTCCA,0.0163 (inactive)
2,GTGTAAAC,0.293 (inactive)
3,CAACAATC,0.258 (inactive)
4,TCATGGCA,-0.0694 (inactive)
5,ATAGCTTC,-0.0833 (inactive)
6,AGTGCTTG,0.116 (inactive)
7,AATGCACT,0.108 (inactive)
8,ATGTACGC,0.29 (inactive)
9,ATACCAGC,-0.0192 (inactive)
10,CCATCATA,0.02 (inactive)
11,GATGTACA,0.404 (active)
12,ACAACCAG,0.249 (inactive)
13,CCAACACG,0.237 (inactive)
14,GATATGTA,0.321 (active)
15,TCTGTTAA,0.173 (inactive)
16,ATGGGTCG,-0.0702 (inactive)
17,AAGTACAG,0.204 (inactive)
18,CTATACAG,0.0968 (inactive)
19,ATGTCACA,0.39 (active)
20,CCAATGGA,-0.156 (inactive)
21,AAGCACTG,0.0317 (inactive)
22,CATAGCCG,-0.0066 (inactive)
23,ATTAACAA,0.342 (active)
24,AACGAACA,0.305 (inactive)

row,Sequence,PBM E-score
1,TGCATGCA,0.0646 (inactive)
2,TGGGGGAA,-0.237 (inactive)
3,CTAGCAAC,0.101 (inactive)
4,ACATGTGC,0.351 (active)
5,GAACAGTA,0.173 (inactive)
6,AAAACATC,0.305 (inactive)
7,AAAACAAC,0.214 (inactive)
8,AACTATCT,0.0956 (inactive)
9,CTTGTGTA,≥ 0.341 (active)
10,GATGTTAA,0.28 (inactive)
11,TAATGTGA,0.141 (inactive)
12,CTATCTGA,0.0431 (inactive)
13,ACTGTTAA,0.0659 (inactive)
14,ATCGCACC,-0.0473 (inactive)
15,CGGAGTGC,-0.159 (inactive)
16,GACATAAC,0.325 (active)
17,ATACAACC,0.258 (inactive)
